Data on 14 compounds can be found in PubChem BioAssay (NCI).

Some test systems named below: NCI-H23 lung; NCI-H226 lung; NCI-H322M lung; HOP-62 NSCLC; NCI-H460 lung; HOP-92 NSCLC; NCI-H522 lung; 786-0 renal; COLO 205 colon; A549/ATCC NSCLC.
Test in all cases: NCI-60 one-dose screen, 48 h (100 = growth as untreated, 0 = no growth, -100 = all killed)
Common to all, as to conditions: 10 µM unless noted

Structures are written as SMILES. Compounds without any hit were thinned out: in the full panel of roughly 83,000, 20% have a hit.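 Values shown are percent growth following 48 h exposure of cells in 96-well plates to a single concentration of compound; below 10 was considered active.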 Unmarked numbers belong to inactive results. Activity calls are given as the source filed them.

For the compound `COC(=O)c1nc(-c2ccc(C)cc2)oc1S(=O)(=O)N1CCN(c2oc(-c3ccccc3)nc2C#N)CC1`, the growth in the assay with NCI-H23 lung was 102%; with NCI-H226 lung, 101%; in the assay with NCI-H322M lung, 103%; with HOP-62 NSCLC, 112%; in the assay with NCI-H460 lung it was 103%; in the assay with HOP-92 NSCLC, 106%. The results for the growth with NCI-H522 lung, with 786-0 renal and in the assay with COLO 205 colon were 92.2%, 102% and 107%, respectively.
Consider `COc1cc2c3c(n(CCCN4CCCC4)c(=O)c2cc1OC)-c1cc2c(cc1C3=O)OCO2`, for which the growth is -73.2% (active) with NCI-H23 lung; 80.1% in the assay with NCI-H226 lung; -40.2% (active) in the assay on NCI-H322M lung; -72.6% (active) in the assay on HOP-62 NSCLC; -78.6% (active) with NCI-H460 lung; 119% in the assay on HOP-92 NSCLC. Moreover, the growth was -59.7% (active) in the assay with NCI-H522 lung, -90.9% (active) with 786-0 renal and -77.3% (active) with COLO 205 colon.
Consider `O=S(=O)(Nc1ccc(C2CC2)cc1)c1ccc(-c2cnc(C3CC3)o2)cc1`, for which the growth in the assay on NCI-H23 lung was 73.9%; in the assay on NCI-H226 lung, 74.9%; with NCI-H322M lung, 92.3%; with HOP-62 NSCLC, 62.2%; in the assay on NCI-H460 lung, 73.2%; in the assay on HOP-92 NSCLC, 77.3%. Also, the growth in the assay on NCI-H522 lung is 59.6%; in the assay with 786-0 renal it was 88.5%; in the assay with COLO 205 colon it was 88.9%.
`NS(=O)(=O)c1ccc(Nc2nc(N/N=C/c3ccc(F)cc3)nc(Nc3ccccc3)n2)cc1`: the growth in the assay with NCI-H23 lung is 54.2%; in the assay with NCI-H226 lung, 50.8%; in the assay with NCI-H322M lung, 58.1%; with HOP-62 NSCLC, 17.9%; in the assay with NCI-H460 lung, 65.1%; in the assay on HOP-92 NSCLC, 63.5%. Further, the growth with NCI-H522 lung is 15.5%; in the assay with 786-0 renal, 58.8%; with COLO 205 colon it was 20.9%.
`COc1ccc(OC)c(NC2=C(Cl)C(=O)C(C)=C(C)C2=O)c1`: the growth in the assay on NCI-H23 lung was 85.8%; with NCI-H226 lung, 84.2%; in the assay with NCI-H322M lung, 103%; in the assay on HOP-62 NSCLC it was 92.1%; in the assay with NCI-H460 lung it was 98.4%; in the assay with HOP-92 NSCLC, 96.6%. Also, the growth in the assay on NCI-H522 lung was 87.2%; in the assay with 786-0 renal it was 102%; in the assay with COLO 205 colon, 107%.
Turning to `CCNC(=NCCCN(C)C)N/C(N)=N/c1nc2ccccc2s1`, the growth in the assay with NCI-H23 lung was 98.7%; in the assay on NCI-H226 lung, 92.7%; with NCI-H322M lung, 91.5%; in the assay on HOP-62 NSCLC, 82.4%; with NCI-H460 lung, 104%; with HOP-92 NSCLC it was 58.1%. Further, the growth in the assay on NCI-H522 lung is 99.2%; in the assay on A549/ATCC NSCLC it was 89.8%; in the assay with 786-0 renal, 84.6%; in the assay with COLO 205 colon it was 78.7%.
Take `Cc1ccc(-c2cc(-c3ccc(N(C)C)cc3)n3c(n2)nc2ccccc23)cc1`: the growth in the assay on NCI-H23 lung is 57.1%; in the assay with NCI-H226 lung, 57%; with NCI-H322M lung, 103%; with HOP-62 NSCLC, 83.1%; in the assay on NCI-H460 lung, 61.7%; with HOP-92 NSCLC it was 21.7%. The growth with NCI-H522 lung was 25.4%; in the assay with 786-0 renal, 80.8%; in the assay on COLO 205 colon, 92.5%.
In the case of `Oc1ccc(CSc2nnc(-c3ccccc3)o2)c2cccnc12`, the growth with NCI-H23 lung was 27.8%; in the assay on NCI-H226 lung it was 51.2%; with NCI-H322M lung it was 25.7%; with HOP-62 NSCLC, 13.8%; in the assay with NCI-H460 lung, 2.23% (active); in the assay with HOP-92 NSCLC, -3.86% (active). Besides, the growth was 22.6% in the assay on NCI-H522 lung, 24.5% in the assay with 786-0 renal and 98.9% with COLO 205 colon.
For `CC(c1ccccc1)N1C(=O)/C(=C/c2csc(C#N)n2)SC1=S` (stereo unspecified), the growth is 101% in the assay with NCI-H23 lung; 97% in the assay on NCI-H226 lung; 99.8% in the assay with NCI-H322M lung; 103% in the assay with HOP-62 NSCLC; 106% with NCI-H460 lung; 85.5% with HOP-92 NSCLC. Moreover, the figures for the growth in the assay with NCI-H522 lung, in the assay with 786-0 renal and in the assay on COLO 205 colon were 75.4%, 91% and 91.8%, respectively.
With `CC(=O)NC(C)(C)C(=O)N[C@@H](C)C(=O)NC(C)(C)C(=O)N[C@@H](C)C(=O)NC(C)(C)C(=O)N[C@@H](C)C(=O)N[C@@H](CCC(N)=O)C(=O)NC(C)(C)C(=O)N[C@H](C(=O)NC(C)(C)C(=O)NCC(=O)N[C@@H](CC(C)C)C(=O)NC(C)(C)C(=O)N1CCC[C@H]1C(=O)N[C@H](C(=O)NC(C)(C)C(=O)NC(C)(C)C(=O)N[C@@H](CCC(N)=O)C(=O)N[C@@H](CCC(N)=O)C(=O)N[C@H](CO)CC1CCCCC1)C(C)C)C(C)C`, the growth in the assay with NCI-H23 lung is 21.6% [5 µM]; in the assay with NCI-H226 lung, 35% [5 µM]; with NCI-H322M lung, 94.2% [5 µM]; in the assay on HOP-62 NSCLC, 46.3% [5 µM]; with NCI-H460 lung, 45.1% [5 µM]; with NCI-H522 lung it was 6.15% [5 µM] (active). In addition, the growth with 786-0 renal is 78.6% [5 µM]; with COLO 205 colon it was -12% [5 µM] (active).
Turning to `O=C1CSC(=O)N1Cc1cc2ccccc2nc1Cl`, the growth was 99.7% in the assay on NCI-H23 lung; 102% with NCI-H226 lung; 108% in the assay with NCI-H322M lung; 101% in the assay on HOP-62 NSCLC; 106% in the assay on NCI-H460 lung; 94.3% with NCI-H522 lung. Further, the growth in the assay on A549/ATCC NSCLC was 99.6%; in the assay with 786-0 renal, 100%; with COLO 205 colon it was 109%.
Turning to `CCN(CC)c1ccc2cc(C(=O)NCCOCCOCCOCCn3cc(CCC(=O)Nc4ccc(C(=O)c5ccc(NC(=O)OC(C)(C)C)cc5)cc4)nn3)c(=O)oc2c1`, the growth was 61.7% with NCI-H23 lung; 20.3% in the assay on NCI-H226 lung; 74.5% with NCI-H322M lung; 53.5% in the assay on HOP-62 NSCLC; 78.9% in the assay with NCI-H460 lung; 28.4% in the assay on NCI-H522 lung. The growth in the assay on A549/ATCC NSCLC is 73.1%; in the assay on 786-0 renal, 73.2%; in the assay on COLO 205 colon, 38.2%.
Consider `CC1(COc2ccc3ncc(C#Cc4cncc(C(=O)Nc5cc(C(C)(C)C)on5)c4)n3n2)COC1`, for which the growth with NCI-H23 lung is 28.7%; with NCI-H226 lung, 18.8%; in the assay with HOP-62 NSCLC, 29.1%; with NCI-H460 lung, 23.3%; in the assay on HOP-92 NSCLC, -22.6% (active); with NCI-H522 lung it was 56.9%. The growth is 47.2% with A549/ATCC NSCLC, 52.3% in the assay on 786-0 renal and 61.9% with COLO 205 colon.
In the case of `CC(C)Sc1nc(NC2CC2)c(C#N)c(-c2ccccc2)n1`, the growth in the assay on NCI-H23 lung is 67.5%; with NCI-H226 lung, 69.8%; in the assay with NCI-H322M lung it was 67.6%; in the assay with HOP-62 NSCLC, 71.5%; in the assay with NCI-H460 lung, 54.5%; in the assay on NCI-H522 lung, 89.2%. The growth with A549/ATCC NSCLC is 62.9%; with 786-0 renal it was 35%; in the assay with COLO 205 colon, 79.6%.
